High-throughput results (PubChem)
HCMV inh – qHTS Assay for inhibitors of the human cytomegalovirus (HCMV) | HFF cells, HCMV-luciferase reporter, 72 h; hits give low values | activity change, negative = inhibition, % at 57.5 µM | AID 1259415, 2018 | actives 4.5% (n = 410,000); in the data active means activity change below about -60%; inconclusive means no clear call, values can overlap the other calls; inactive means above about -39%
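Compounds were evaluated in HFFs infected with an HCMV luciferase reporter virus (MOI 1 PFU/cell). Luciferase in lysates collected 72 h post infection served as the replication measure.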
Pf growth 96h – Primary qHTS for delayed death inhibitors of the malarial parasite plastid, 96 hour incubation; Potency, µM (top dose mostly 28.7 µM), hits mostly inhibitors; P. falciparum luciferase reporter growth, 96 h; actives 6.9% (n = 320,000)
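Two parasite generations (96 h, 37 C, 5% CO2) of compound exposure in infected erythrocytes (0.05% parasitemia, 2% hematocrit). Luciferase-reporter P. falciparum; decreased luminescence indicates inhibited growth, aimed at apicoplast-acting delayed death.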
Shiga toxin inh – A qHTS for Small Molecule Inhibitors of Shiga Toxin | Vero cells, Shiga toxin protein synthesis inhibition reporter | inhibition, % at 38.7 µM | actives 9.2% (n = 290,000) | AID 2315, 2010; in the data active means inhibition mostly above about 28%, no sharp cut-off; inactive means mostly below about 43%
HCV inhibitor – qHTS Assay for Inhibitors of Hepatitis C Virus (HCV); Huh7.5.1 HCVcc-Cre infection, luciferase reporter, 44 h; Potency, µM (highest dose often 41.8 µM), actives largely listed as inhibitors; actives 3.4% (n = 340,000)
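Reporter virus HCVcc-Cre (~0.5 moi) infects cells exposed to compound; seeding density 1,000 cells/well with 4 h settling beforehand. Luminescence, 15 sec read, taken 44 h post-infection following a 15 min RT substrate incubation.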
Pf growth 48h – Primary qHTS for delayed death inhibitors of the malarial parasite plastid, 48 hour incubation; Potency, µM (series often up to 28.7 µM), usual class: inhibitors; actives 5.9% (n = 310,000); P. falciparum luciferase growth in erythrocytes, 48 h
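Compounds are pin-transferred into medium, infected erythrocytes (2% hematocrit, 0.1% parasitemia final) are added, and plates sit one parasite generation at 37 C in 5% CO2. Detection reagent is then added and luminescence measured.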
CHX counter – Cycloheximide Counterscreen for Small Molecule Inhibitors of Shiga Toxin; cell reporter, cycloheximide protein synthesis inhibition counterscreen; max response, %; actives 12% (n = 300,000); in the data active means max response mostly above about 13%, no sharp cut-off; inactive means mostly below about 14%; further: read at 38.3 µM for the half of the compounds with a filed dose
Hits are given with their value; i = inactive; ? = inconclusive; nt = no result shown; [ ] = dose if it differs, or a comment. Compounds with a hit are over-represented: about 21% of the library has one in this group of screens. Unless noted, the call rests on the fitted dose curve; in most records, active means well fitted inhibition curve with a large enough effect; inconclusive means small, poorly fitted or top-dose-only effect, or another doubt; inactive means no such curve, though single readings can be large or run the other way.

SMILES | HCMV inh | Pf growth 96h | Shiga toxin inh | HCV inhibitor | Pf growth 48h | CHX counter
Cc1cc(C)c2c(C)nn(-c3ccccc3)c2n1 | i | i | i | i | nt | i
Cc1ccc(C2=Nc3ccccc3N(C(=O)c3ccccc3)C(C)C2)cc1 (stereo not drawn) | i | 12µM | i | i | ? | i
Fc1ccccc1CCNCc1cccc(Cl)c1Cl | i | i | i | i | i | 18
C=CCNc1cc(N2CCCC2)ccc1[N+](=O)[O-] | i | i[5.75 µM] | i | ? | i | i
Cc1cc(C)nc(N/N=C/c2ccccc2)n1 | i | i | i | i | i | i
O=C(CSc1nc2ccccc2c(=O)[nH]1)NCc1ccc(Cl)cc1 | i | i | i | i | nt | i
Cc1ccc(S(=O)(=O)NC2=C(N3CCN(Cc4ccccc4)CC3)C(=O)c3ccccc3C2=O)cc1 | -65 | nt | i | i | ? | i
CCOC(=O)C1(CCCc2ccccc2)CCN(Cc2nccn2CC)CC1 | ? | ? | i | 10µM | 10µM | i
CC1CCCN(C2=C(NS(=O)(=O)c3ccc(Cl)cc3)C(=O)c3ccccc3C2=O)C1 (stereo not drawn) | i | 12µM | 40 | i | ? | 22
O=C1CCC(=O)N1OCCCOc1ccc2c(c1)CCC2 | i | nt | i | i | i | 10
CC1=C(c2ccc(C)c(C)c2)S(=O)(=O)N(Cc2ccc(C(=O)NCc3cccc(C)c3)cc2)C1=O | i | nt | nt | nt | nt | nt
COCCN1Cc2cccc(C(=O)Nc3ccc(-c4nc5ccccc5[nH]4)cc3)c2C1=O | i | ? | i | i | ? | 11
COC(=O)C1=C(c2ccccc2OCc2ccccc2)C[C@@H]2CC[C@H]1N2C(=O)NCc1cccc(F)c1 | i | ? | nt | ? | 9.3µM | nt
CCN(C(=O)COC(=O)c1c(C)c(-c2ccccc2)nc2ccccc12)C1CCS(=O)(=O)C1 (stereo not drawn) | i | ? | i | 13µM | ? | i
COc1ccc(C(CNC(=O)C2CC2)N(C)C)cc1 (stereo not drawn) | i | i | 27 | i | i | 17
COc1ccc(OC)c(-c2cn(S(=O)(=O)c3ccccc3)nc2N)c1 | i | 14.7µM | i | i | nt | i
COC(=O)c1ccc(C(=O)Nc2ccc(C(C)C)cc2N)cc1 | i | i | 70 | i | i | 32
O=C(COc1ccccc1F)Nc1cc(S(=O)(=O)N2CCOCC2)ccc1N1CCOCC1 | i | ? | i | i | 12µM | i
COCCCNC(=O)CCCCCNS(=O)(=O)c1ccc(Br)cc1 | i | ? | i | i | i | i
COC(=O)C1=C(c2ccccc2OCc2ccccc2)C[C@@H]2CC[C@H]1N2C(=O)NCc1ccc(OC)c(OC)c1 | i | ? | nt | ? | 13µM | nt
Cc1ccc(Nc2c(-c3ccncc3)nc3ccc(C)cn23)cc1 | i | nt | nt | nt | nt | nt
COc1ccc(C)cc1-n1cnnn1 | i | i | i | i | i | i
CCOC(=O)C1(Cc2ccccc2C(F)(F)F)CCN(CCCn2cccn2)CC1 | ? | ? | i | i | ? | i
O=C(NNC(=O)c1ccccc1OCc1ccc(F)cc1)c1ccncc1 | i | i | nt | i | ? | nt
CCOc1ccc(NC(=O)CSc2nnc(-c3ccc(OCC)cc3)o2)cc1 | i | nt | nt | nt | nt | nt
SMILES | HCMV inh | Pf growth 96h | Shiga toxin inh | HCV inhibitor | Pf growth 48h | CHX counter
COc1cc(-c2noc(-c3ccccc3C(=O)NCc3ccco3)n2)cc(OC)c1OC | i | ? | i | 11µM | i | i
COCCN1Cc2cccc(C(=O)Nc3cccc(-c4nc5ccccc5[nH]4)c3)c2C1=O | -69 | ? | i | ? | 1.9µM | 48
OC[C@@H]1CCCN1Cc1cn(-c2ccccc2)nc1-c1ccc2c(c1)OCO2 | i | i | i | i | 13µM | i
CNC(=O)c1ccccc1NC(=O)c1cccc(S(=O)(=O)N2CCC(C)CC2)c1 | i | nt | i | ? | ? | i
COc1ccccc1OCC(=O)Nc1cc(-c2ccc(C)cc2)no1 | i | nt | nt | nt | nt | nt
CCN(CC)C(=O)c1[nH]cnc1C(=O)N[C@@H](Cc1ccccc1)C(=O)OC(C)(C)C | i | ? | i | i | i | i
Cc1ccc(CNC(=O)c2ccc(-n3cnc4cccnc43)cc2)cc1 | i | nt | nt | nt | nt | nt
COC(=O)C1=C(c2ccccc2)C[C@@H]2CC[C@H]1N2C(=O)N1CCCC1 | i | nt | nt | i | nt | nt
CCCn1c(SCC(=O)N2c3ccccc3CC2C)nnc1-c1ccco1 (stereo not drawn) | i | ? | i | i | 12µM | i
CCc1nnc(SCC(=O)Nc2ccc(N3CCN(S(C)(=O)=O)CC3)cc2)o1 | i | ? | i | i | i | i
